# Rows were chosen to be rich in hits. Some 4.6% of all compounds tested hit in one or more screens of this group.
# tim23-1 inh: tim23-1 yeast growth inhibition. S. cerevisiae tim23-1 growth, BacTiter-Glo luminescence, 24 h. inhibition, % at 20 µM. 330,000 tested, 1.3% active. AID 463212;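 active = growth inhibition of the mutant yeast at or above 50%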;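 also: temperature-sensitive mutant grown at 25 °C; plate controls were DMSO-treated mutant yeast for no effect and medium wells lacking yeast for full effect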
# TIM10 inh: inhibits growth of TIM10 yeast strain; inhibition, % at 10 µM; S. cerevisiae TIM10 strain growth, BacTiter-Glo luminescence, 24 h; 330,000 tested, 1.4% active;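 active = inhibition of 40% or more at the single tested concentration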;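 also: wild-type TIM10 isogenic control strain grown at permissive 25 °C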
# NLRP3 yeast inh: inhibitors of NALP3 inflammasome in yeast; Yeast reconstituted NLRP3/ASC/caspase-1, beta-gal luminescence, 24 h; inhibition, % at 10 µM; 330,000 tested, 0.39% active;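 active = inhibition of 50% or more; inactive = inhibition below 50%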;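 also: plate controls were induced DMSO wells for no effect and uninduced yeast grown without galactose for full effect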
# tim10-1 inh: growth inhibitors of tim10-1 mutant yeast; AID 463190; 330,000 tested, 2.2% active; S. cerevisiae tim10-1 ts strain growth, BacTiter-Glo, 24 h; inhibition, % at 20 µM;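 active = inhibition of at least 40%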;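 also: mutant grown at 25 °C; 0% = DMSO wells with yeast and 100% = wells holding no yeast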
# SKKanGAS inh: blocks kanamycin growth of S. pyogenes SKKanGAS strain; inhibition, % at 7.5 µM; AID 1662; 300,000 tested, 1.3% active; BacTiter-Glo, 6 h;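 active = mean replicate score, as percent of positive control median, at least 50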;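 also: strain carries kanamycin resistance gene driven by streptokinase promoter and grows in 40 µg/ml kanamycin; loss of luminescence reflects streptokinase promoter inhibition or plain growth inhibition; 0% = median of DMSO wells and 100% = positive control at its reference dose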
# tim10-1 conf: confirmation of tim10-1 mutant yeast growth inhibitors | shares compounds with tim10-1 inh | S. cerevisiae tim10-1 ts strain growth, BacTiter-Glo, 24 h | inhibition, % at 20 µM | 7,400 tested, 56% active;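 active = inhibition of yeast growth at or above a set limit in either of two repeat tests at 20 µM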;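 also: tim10-1 mutant grown at permissive 25 °C to find synthetic lethal compounds; 0% = DMSO yeast wells and 100% = medium wells without yeast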
# The depositor's hits bear a star; ? = inconclusive; . = not tested or not shown.
SMILES,tim23-1 inh,TIM10 inh,NLRP3 yeast inh,tim10-1 inh,SKKanGAS inh,tim10-1 conf
CCN(C(=O)Cn1cc(C(=O)C(=O)N2CCOCC2)c2ccccc21)c1ccccc1,-14,5,5,1,-1,.
COc1ccccc1NC(=O)C1CCCN(c2ncnc3c2nc2n3CCCCC2)C1 (configuration not stated),15,9,10,19,5,.
Cc1ccc(/C=N/c2sc(Cc3ccccc3)c(C)c2C(N)=O)o1,49,33,11,48*,2,46*
CCCCCCCCCCOC(=O)c1csc2nnsc12,-1,-11,25,-5,13,.
O=C(c1cc(COc2ccc(F)cc2Cl)on1)N1CCN(c2cnccn2)CC1,47,34,27,50*,47,47*
CCOC(=O)c1cnc2ccc(OCC)cc2c1NCc1ccccc1OC,26,16,18,43*,-2,34*
O=C(CNCc1ccccc1)Nc1ccc(Cl)cc1,5,-9,28,11,-3,.
COc1ccc(C(=O)NC(=S)Nc2cccc3cc(O)ccc23)cc1OC,22,24,17,26,4,.
CCNC(=S)N/N=C/c1ccc(OCCOc2ccccc2C)cc1,-26,5,7,8,0,.
CCCC1CC(C(=O)Nc2ccccc2)C(=O)O1 (configuration not stated),0,0,11,-8,4,.
CC1Cc2ccccc2N1C(=S)NC(=O)c1ccco1 (configuration not stated),13,34,-5,40*,-7,36*
COc1ccccc1NC(=O)CN1CCN(CC(=O)Nc2ccc(F)cc2F)CC1,13,0,26,12,-9,.
CC[n+]1c(C)sc2c3ccsc3ccc21,12,10,23,38,3,.
O=C(C[C@H]1C/C=C\CC[C@H](Cc2ccc(F)cc2)C(=O)O[C@H](c2ccccc2)CNC1=O)N[C@H](CO)Cc1ccccc1,6,2,17,12,.,.
CC(C)(C)NC(=O)c1ccc(Sc2ccccc2)c([N+](=O)[O-])c1,27,16,25,42*,4,20
CCN(CC)CCn1c2c(c(SCC(=O)Nc3ccc(F)c(F)c3)nc1=O)CCC2,-8,-7,3,-5,4,.
Cc1ccccc1-c1noc(-c2ccc(Cl)cc2)n1,4,16,3,20,-8,.
COc1cccc(OC)c1C(=O)NC(=S)NCc1ccccc1,-9,-23,11,-11,-13,.
CSc1c(C#N)sc(=S)n1-c1ccc(C)cc1,21,22,-44,10,2,.
CNC(=O)c1sc(-c2ccccc2)nc1C,-12,6,13,-6,-1,.
C=C(C)C(=O)OCC(O)COc1ccc(C(C)(C)c2ccc(OCC(O)COC(=O)C(=C)C)cc2)cc1 (configuration not stated),24,18,11,18,6,.
O=C1C=C(NC(=O)Nc2ccc(Cl)c(Cl)c2)CCC1,18,30,17,43*,?,46*
CC(C)(C)NC(=S)N/N=C\c1ccc(-c2ccc([N+](=O)[O-])cc2)o1,45,33,9,40*,3,33*
O=[N+]([O-])c1c(Nc2ccc(O)cc2)cc(Cl)c2nonc12,-8,4,25,-8,-9,.
CC[C@@H]1CCCCc2ccccc2[C@H](C(=O)C[C@H](O)CC(C)=O)OC1=O,12,-7,5,4,.,.
SMILES,tim23-1 inh,TIM10 inh,NLRP3 yeast inh,tim10-1 inh,SKKanGAS inh,tim10-1 conf
O=C(C(Cc1ccccc1)n1cccc1)N1CCN(Cc2ccccc2)CC1 (configuration not stated),21,11,7,42*,1,5
Cc1ccc(S(=O)(=O)NC(Cc2ccccc2)C(=O)O)cc1C (configuration not stated),-2,9,0,-10,-3,.
CC(=O)c1ccc(NC(=S)NC(C)c2ccc(Cl)cc2Cl)cc1 (configuration not stated),27,26,1,56*,22,33*
CCS(=O)(=O)c1ccc(OC)c(N=Nc2ccc(O)c3ncccc23)c1,20,13,27,41*,23,38*
O=C(Nc1ccc(Cl)cc1)[C@@H]1[C@@H]2C(=O)N(c3ccc(Cl)cc3Cl)C(=O)[C@@H]2[C@H]2C=CC=NN21,31,14,-9,45*,9,27
Cc1cc(C(=O)OCC(=O)N(C)c2ccccc2)ccc1[N+](=O)[O-],16,-2,-19,21,-2,.
C=C1CCC[C@]2(C)C[C@H]3OC(=O)C(CNC(CC)CO)[C@H]3CC12 (some centres not stated),35,16,-83,52*,1,45*
COc1cc2c(cc1OC)CN(C1CC(=O)N(c3c(C)cccc3C)C1=O)CC2 (configuration not stated),36,18,-2,39,-7,.
Cc1cc(NC(=O)c2ccccc2Oc2ccccc2)no1,33,39,-14,44*,-3,31*
Cc1cc(=O)oc2cc(OC(=O)CCCCCN3C(=O)c4ccccc4C3=O)ccc12,40,26,-2,49*,-2,43*
COc1ccc(C(=O)c2cc3c(cc2[N+](=O)[O-])OCCO3)cc1,19,-11,7,21,-22,.
CCOC(=O)C1CCCN(C(=O)c2ccc3nc(-c4cccc(OC)c4)oc3c2)C1 (configuration not stated),17,15,18,24,1,.
Cc1ccc(NC(=O)N2CCCCC2)cc1[N+](=O)[O-],17,1,15,13,-7,.
O=C(Nc1nnc(Cc2ccccc2)s1)c1ccccc1,12,-6,38,13,2,.
Cc1ccc(-c2[nH]ncc2C(=O)c2ccc(Br)cc2)c(O)c1,43,7,14,42*,-6,23
COCCN(C(=S)Nc1ccc(OC)cc1)C1CCN(C(C)=O)CC1,6,-1,-1,0,2,.
O=C(c1ccc(CS(=O)Cc2ccc(Cl)cc2)o1)N1CCN(c2cccc(Cl)c2)CC1 (configuration not stated),10,17,21,40*,20,0
CCOc1ccc(S(=O)(=O)N2CCN(c3ccccc3F)CC2)c2cccnc12,33,22,13,45*,-3,25
O=[N+]([O-])c1ccc(C(=S)N2CCN(c3ccc(F)cc3)CC2)cc1,35,21,-8,43*,-13,26
O=C(c1nc2ccccc2s1)N1CCN(c2ccccn2)CC1,28,10,33,45*,.,27
O=CNC1CCCc2c1[nH]c1ccc(Cl)cc21 (configuration not stated),33,30,8,45*,-16,28

# Compound activity from PubChem BioAssay.
